From paper PMC6925144, “A prospective compound screening contest identified broader inhibitors for Sirtuin 1” (Scientific Reports, 2019)
The full ranking holds about 3,200 compounds; the median of “TSA(with NAD+) / Primary screening (TSA) / delta Tm (K)” is about -0.04, and the highest 2% start at about 0.37. The entries come from a sample that favours the highest values as a whole.

target: NAD-dependent deacetylase Sirtuin 1 (human, UniProt Q96EB6); test: primary screen, delta tm; parameters: single well (n = 1, as 'the same TSA'); details: 10 µM
Method: A total of 3,192 compounds extracted from the proposed lists were first screened by thermal shift assay (TSA), which determined a melting temperature shift (ΔTm) of Sirtuin 1 upon the addition of a test compound at a concentration of 10 µM (n = 1) with primary hit criteria of ΔTm > 0.45 K or ΔTm < −1.5 K. Primary hits (48 compounds) were retested in the same assay at three concentrations (5, 10, 20 µM, n = 4) for hit confirmation and for dose-dependency check. Secondary hits (41 compounds) were checked their selectivity for Sirtuin 1 based on counterscreening on unrelated protein targets (bovine carbonic anhydrase (CA) and recombinant SH2 domain of hABL1 kinase (ABL1)) at three different concentrations (5, 10, 20 µM, n = 4), which yielded 38 hit compounds, hereafter referred to as TSA hits. The TSA screening above was conducted in the absence of NAD+. As noted, the structure of Sirtuin 1 is different in the presence of NAD+ and substrate. The chemical profile of TSA hits found from the different conditions could be different. […] As a result, 39 TSA hits were found.

Chain of NAD-dependent deacetylase Sirtuin 1 (Q96EB6 2-747 limits assumed): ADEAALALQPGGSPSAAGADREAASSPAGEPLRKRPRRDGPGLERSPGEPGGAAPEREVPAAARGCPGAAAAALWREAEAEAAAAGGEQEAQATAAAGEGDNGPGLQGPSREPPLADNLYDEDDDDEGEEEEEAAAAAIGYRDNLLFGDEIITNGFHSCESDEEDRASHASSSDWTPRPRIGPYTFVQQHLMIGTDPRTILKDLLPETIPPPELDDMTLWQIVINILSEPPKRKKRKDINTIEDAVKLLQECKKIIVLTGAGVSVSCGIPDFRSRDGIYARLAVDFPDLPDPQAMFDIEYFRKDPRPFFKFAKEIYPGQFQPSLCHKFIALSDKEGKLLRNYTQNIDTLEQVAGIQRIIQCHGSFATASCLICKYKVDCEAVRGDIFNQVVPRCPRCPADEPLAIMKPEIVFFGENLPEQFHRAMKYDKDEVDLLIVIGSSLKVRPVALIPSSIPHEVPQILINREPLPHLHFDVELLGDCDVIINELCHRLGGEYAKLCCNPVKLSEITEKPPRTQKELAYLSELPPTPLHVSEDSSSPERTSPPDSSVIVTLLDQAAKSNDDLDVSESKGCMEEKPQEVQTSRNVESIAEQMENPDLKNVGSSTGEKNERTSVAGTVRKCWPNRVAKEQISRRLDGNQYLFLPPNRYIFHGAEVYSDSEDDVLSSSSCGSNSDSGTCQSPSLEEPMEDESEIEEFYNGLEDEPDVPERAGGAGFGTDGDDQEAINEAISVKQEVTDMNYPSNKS

Row | Compound | TSA(with NAD+) / Primary screening (TSA) / delta Tm (K)
1 | COc1ccc(CC(=O)NCCNC(=O)c2ccc(C)c(F)c2)cc1 | -0.13 K
2 | COc1ccc(N(C)S(=O)(=O)c2cccc(C(=O)Nc3cccc(C#N)c3)c2)cc1 | 0.35 K
3 | Cc1nc(-c2ccccn2)[nH]c(=O)c1CC(=O)NCCc1cccc2cccnc12 | 0.28 K
4 | Cc1sc2nc(-c3cccs3)nc(N3CCC(C(N)=O)CC3)c2c1C | 0.53 K
5 | Cc1cnc(N2CCC(Oc3ccnc(C(N)=O)c3)CC2)s1 | -0.16 K
6 | O=C1/C(=C/c2cnn(-c3ccccc3)c2)Oc2cc(O)ccc21 | 0.99 K
7 | O=C(COc1ccccc1C(=O)Nc1ccc(S(=O)(=O)Nc2nccs2)cc1)Nc1cccc(C(F)(F)F)c1 | 0.82 K
8 | NC(=O)CC1CCN(C(=O)CCc2c[nH]c3ccccc23)CC1 | -0.03 K
9 | Cc1ccccc1CC(=O)Nc1ccc(N2CCN(Cc3ccccc3)CC2)cc1 | 0.09 K
10 | NC(=O)C1CCN(c2ncnc3sc4c(c23)CCCC4)CC1 | 0.32 K
11 | COc1ccccc1NS(=O)(=O)c1cccc(NC(=O)c2oc3ccccc3c2CSC)c1 | -0.08 K
12 | COc1ccc(N(C)S(=O)(=O)c2cccc(C(=O)Nc3ccc4c(C)cc(=O)oc4c3)c2)cc1 | -0.09 K
13 | COc1cc(/C=N/NC(=O)c2cc3c(s2)CCCC3)ccc1OS(=O)(=O)c1cc(C)ccc1C | 0.09 K
14 | Cc1ccc(C(=O)Nc2nc3ccc(NS(=O)(=O)c4ccc5c(c4)CCC(=O)N5)cc3s2)s1 | 0.46 K
15 | Cc1nc(-c2ccc(CCNC(=O)c3ccc(NC(N)=O)cc3)s2)cs1 | 0.08 K
16 | Cc1sc2nc(CN3CCCC3)nc(N3CCC(C(N)=O)CC3)c2c1C | 0.12 K
17 | NC(=O)COC(=O)c1ccc(OCC(=O)Nc2cccc(C(F)(F)F)c2)cc1 | 0.23 K
18 | COc1cccc(-c2nc(CSc3nnc(-c4ccco4)n3Cc3ccccc3)cs2)c1 | -0.16 K
19 | O=C1/C(=C/c2ccc(OC(F)F)cc2OC(F)F)Oc2cc(O)ccc21 | 0.37 K
20 | O=C(CSc1nnc(NCC2CCCO2)s1)Nc1nc(-c2cc(F)ccc2F)cs1 (centres unmarked) | 0.01 K
21 | Cc1cc(C=C2C(=O)NC(=S)NC2=O)c(C)n1-c1ccc(F)cc1 | -0.48 K
22 | Cc1ccc(C(=O)Nc2ccc(N3CCN(Cc4ccccc4)CC3)cc2)cc1NC(=O)c1ccco1 | 0.12 K
23 | CC(=C/c1ccccc1)/C=N/NC(=O)c1cc(-c2ccc(C)cc2)n[nH]1 | 1.11 K
24 | O=S(=O)(c1ccc(C(F)(F)F)cc1)N1CCNCC1 | 0.03 K
25 | O=C(Nc1cnc2ccccc2c1)C(=O)N1CCC(Oc2ccccc2)CC1 | 0.06 K
26 | CC1CCc2[nH]c3ccc(C(=O)Nc4cccc(S(=O)(=O)N(C)c5ccccc5)c4)cc3c2C1 (centres unmarked) | 0.39 K
27 | CN(c1ccccc1)S(=O)(=O)c1cccc(C(=O)Nc2ccccc2-c2nc3ccccc3[nH]2)c1 | 0.38 K

Row | Compound | TSA(with NAD+) / Primary screening (TSA) / delta Tm (K)
28 | O=C(CCc1c[nH]c2ccccc12)Nc1nnc(-c2ccccc2)o1 | 0.39 K
29 | CC(NS(=O)(=O)c1cccc(C(=O)OCC(=O)Nc2sccc2C#N)c1)C12CC3CC(CC(C3)C1)C2 (centres unmarked) | 0.37 K
30 | O=C(Nc1ccccc1Cc1ccccc1)c1ccc(CN2C(=O)CNC2=O)cc1 | 0.05 K
31 | O=C(CN1CCN(Cc2cscn2)CC1)NC(c1ccccc1)C1CC1 (centres unmarked) | 0.03 K
32 | CN(c1ccccc1)S(=O)(=O)c1ccc(C(=O)NNC(=O)C23CC4CC(CC(C4)C2)C3)cc1 | 0.08 K
33 | CC(NC(=O)COC(=O)c1cccc(S(=O)(=O)NCc2ccccc2)c1)C12CC3CC(CC(C3)C1)C2 (centres unmarked) | 0.05 K
34 | CC1CN(C(=O)/C=C/c2ccc(C(=O)O)cc2)CC(C)(C)O1 (centres unmarked) | -0.13 K
35 | CN(c1ccccc1)S(=O)(=O)c1cccc(NC(=O)c2ccc(C(N)=O)cc2)c1 | -0.01 K
36 | Cc1ccc(OCCN)cc1 | 0.15 K
37 | Cc1nc(N2CCC(C(N)=O)CC2)c2c3c(sc2n1)CCCCC3 | 0.66 K
38 | Cc1ccc(OCc2nc3ccccc3n2Cc2ccccc2)cc1 | -0.21 K
39 | O=C(Nc1ccc2c3c(cccc13)CC2)N1CCC(n2cncn2)CC1 | -0.08 K
40 | CN(c1ccccc1)S(=O)(=O)c1cccc(NC(=O)CCCc2c[nH]c3ccccc23)c1 | 0.39 K
41 | Cc1nc(N2CCN(c3ncccc3C(N)=O)CC2)c2c3c(sc2n1)CCC3 | 0.02 K
42 | Cc1cccc(-c2nc3ccccc3n3c(C)nnc23)c1 | -0.13 K
43 | Cc1cccc(C(=O)OCc2ccc(C(=O)Nc3ccccc3)cc2)c1 | -0.03 K
44 | CC(N)C(N)=O (centres unmarked) | -0.19 K
45 | OC(CNc1ncccn1)c1ccc(Cl)cc1 (centres unmarked) | -0.04 K
46 | Cc1ccc(N(C)S(=O)(=O)c2cccc(C(=O)Nc3ccc(C(N)=O)cc3)c2)cc1 | 0.46 K
47 | O=C(COC(=O)C1=COCCO1)Nc1cccc2ccccc12 | 0.09 K
48 | Cc1ccc(N(C)S(=O)(=O)c2cccc(C(=O)Oc3ccc4c(C)cc(=O)oc4c3)c2)cc1 | 0.16 K
49 | O=C(NCc1ccccc1O)c1ccc2c(c1)C(=O)c1ccccc1-2 | -0.03 K
50 | COc1ccc(C(=O)OC(C)C(=O)Nc2ccc(C(N)=O)cc2)c(OC)c1 (centres unmarked) | -0.01 K
51 | NC(=O)c1ccc(NC(=O)COC(=O)c2cc3c(s2)CCCCC3)cc1 | -0.13 K
52 | COc1ccc(NC(=O)c2ccccc2NC(=O)COC(=O)C23CC4CC(CC(O)(C4)C2)C3)cc1 | -0.04 K
53 | CC(C)Cn1c(SCC(=O)Nc2sc3c(c2C(N)=O)CCC3)nnc1N1CCOCC1 | -0.18 K
